Hit rate of the full screen: of about 320,000 compounds, about 500 (0.16%) were called active. The sample holds actives, similar compounds and a random draw of the others, so the mix is not that of the screen.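 Rule for the calls: active = inhibition above the mean of all tested compounds plus 3 SD, set per campaign (cut at about 14% in these data); inactive = the rest.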
target: Acyl-protein thioesterase 1 (Homo sapiens) (UniProt O75608); experiment: LYPLA1 inhibitors, primary screen, counter-screen for PME1 inhibitor project, biochemical, fluorescence polarization, FP-Rh probe ABPP (AID 2174); settings: recombinant LYPLA1, FP-Rh probe fluorescence polarization; at 5.9 µM; stronger effect = higher value;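 note: inhibitors block serine hydrolase probe labeling of LYPLA1 so polarization falls; 0% = enzyme with DMSO and 100% = wells lacking LYPLA1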
Sequence (O75608 whole entry, looked up): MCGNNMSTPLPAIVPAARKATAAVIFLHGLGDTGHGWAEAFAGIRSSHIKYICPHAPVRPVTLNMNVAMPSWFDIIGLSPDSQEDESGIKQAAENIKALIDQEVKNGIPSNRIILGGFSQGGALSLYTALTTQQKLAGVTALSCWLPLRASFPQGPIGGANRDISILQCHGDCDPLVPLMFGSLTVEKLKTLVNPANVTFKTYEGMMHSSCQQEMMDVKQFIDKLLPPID

| Structure (SMILES) | inhibition |
| --- | --- |
| COc1ccc(-c2nc(CS(=O)CC(=O)NCc3ccccn3)c(C)o2)cc1 (stereo not drawn) | 25% (active) |
| Cc1c(C(=O)NCCN2C(=O)S/C(=C\c3cccs3)C2=O)cccc1[N+](=O)[O-] | -7.3% (inactive) |
| O=C(CN1C(=O)CCC1=O)Nc1ccc(S(=O)(=O)N2CCOCC2)cc1 | -5.25% (inactive) |
| CCCCn1c(N)c(N(CCC(C)C)C(=O)CC2OC(=O)c3ccccc32)c(=O)[nH]c1=O (stereo not drawn) | 16.4% (active) |
| CCOC(=O)/C(=N\Nc1ccccc1Cl)N(C)C1CCS(=O)(=O)C1 (stereo not drawn) | 6.62% (inactive) |
| CC1Cn2c(nnc2-c2cccs2)S1 (stereo not drawn) | -1.86% (inactive) |
| COc1ccccc1N1CCN(C(=O)c2ccc(Cl)c(S(=O)(=O)N3CCCC3)c2)CC1 | 1.54% (inactive) |
| CC1CCCCC1NC(=O)NC(=O)COC(=O)C1=NN(c2ccccc2)C(=O)CC1 (stereo not drawn) | -3.28% (inactive) |
| COc1cccc(C(C(=O)NC2CCCC2)N(C(=O)c2ccco2)c2cccc(C(C)=O)c2)c1OC (stereo not drawn) | 0.23% (inactive) |
| Cn1nccc1C(=O)N1CCCC(C(=O)c2ccc(Oc3ccccc3)cc2)C1 (stereo not drawn) | 6.29% (inactive) |
| O=C(N/C(=C\c1ccc(F)cc1)C(=O)N1CCCCCC1)c1ccccc1 | -1.76% (inactive) |
| COC(=O)C1=C(C(=O)OC)[C@@H]2N(C)c3ccccc3[C@@]23C[C@@H](C(=O)OC)N(C(C)=O)C3=N1 | -0.85% (inactive) |
| Cc1ccsc1/C=C1\SC(N2CCOCC2)=NC1=O | -3.19% (inactive) |
| CCn1c(SCc2ccccc2)nc2cc(OC)c(OC)cc2c1=O | -1.81% (inactive) |
| CCOc1ccc(S(=O)(=O)N/N=C(\C)c2ccc(Cl)c(Cl)c2Cl)cc1 | 0.76% (inactive) |
| O=C(O)c1ccccc1NC(=S)NC(NC(=O)c1ccccc1[N+](=O)[O-])C(Cl)(Cl)Cl (stereo not drawn) | 2.28% (inactive) |
| Cc1ccc(CNC(=O)CCNS(=O)(=O)c2ccc(Br)s2)cc1 | 0.04% (inactive) |
| Cc1ccccc1NC(=O)NC1(C(=O)N2CCCC2)CCCCC1 | 5.72% (inactive) |
| Cc1cccc(N2CCC(NCc3c(C(=O)N4CCCCC4)nc4c(C)cccn34)CC2)c1 | 0.61% (inactive) |
| CCOC(=O)c1sc2nc(C)nc(Nc3ccc(OC)c(OC)c3)c2c1C | -0.83% (inactive) |
| Cc1ccc(S(=O)(=O)N2CCC(C(=O)N[C@@H](C)C(=O)NCc3ccccc3)CC2)cc1 | -4.86% (inactive) |
| COc1ccccc1C(=O)NC(CCSC)C(=O)NNC(=O)c1ccccc1C (stereo not drawn) | 2.08% (inactive) |
| COc1cccc(OC)c1C(=O)NC(=S)Nc1ccc(N2CCOCC2)c(Cl)c1 | -4.94% (inactive) |
| COc1ccccc1-n1c(=S)[nH]c2c(sc(=S)n2-c2ccc(C)cc2C)c1=O | 2.01% (inactive) |
| CCN(CC)S(=O)(=O)c1ccc(N2CCOCC2)c(NC(=O)c2ccc(=O)n(C)n2)c1 | 3.13% (inactive) |
| O=C(NC1CC1)C1=C[C@H](c2c[nH]c3ccccc23)C[C@H](OCc2ccc(CO)cc2)O1 | 0.98% (inactive) |

| Structure (SMILES) | inhibition |
| --- | --- |
| O=C(CSc1nnc(-c2ccoc2)o1)N1CCOCC1 | -2.17% (inactive) |
| CCN1C(=NCCc2cccnc2)N[C@@H](c2ccccc2)C(C(=O)OC)=C1C | -0.51% (inactive) |
| CCOC(=O)Cc1csc(NC(=O)CN(C)S(=O)(=O)c2ccc3c(c2)CCC(=O)N3)n1 | -0.84% (inactive) |
| O=C(CSc1ncnc2c1nnn2Cc1ccc(F)cc1)NC1CCCC1 | 1.1% (inactive) |
| COc1ccccc1C(=O)NC(CCSC)C(=O)N1CCN(C(C)=O)CC1 (stereo not drawn) | -1.6% (inactive) |
| Cc1ccc2c(c1)N(S(=O)(=O)c1cc(-c3cc(C)no3)ccc1C)CCO2 | -4.6% (inactive) |
| CCCCc1nc2cc(C(=O)N3CCCCC3CCO)ccc2o1 (stereo not drawn) | -0.28% (inactive) |
| O=C(O)CSc1nccn1-c1cccc(Cl)c1 | -1.21% (inactive) |
| COc1ccc(CCNC(=O)c2ccc3c(c2)NC(=O)C(N2CCOCC2)S3)cc1OC (stereo not drawn) | -0.92% (inactive) |
| CCn1c(CC(=O)Nc2ccc(C)cc2)nnc1SCC(=O)Nc1nc(C)cs1 | -2.24% (inactive) |
| Cn1c(=O)c2c(nc(N/N=C/c3cccs3)n2Cc2ccc(Br)cc2)n(C)c1=O | 4.08% (inactive) |
| CC[N+](C)(CC)CCC[n+]1c(-c2ccccc2)c2cc(N)ccc2c2ccc(N)cc21 | 60.1% (active) |
| O=C(NCCCc1ccccc1)c1cc(COc2c(F)cccc2F)on1 | -0.18% (inactive) |
| Cc1c(Nc2nc3ccccc3nc2NS(=O)(=O)c2cccs2)c(=O)n(-c2ccccc2)n1C | -0.16% (inactive) |
| CCCCN1C(=O)/C(=C2/Sc3ccc(Cl)cc3N2CC)SC1=S | 2.19% (inactive) |
| O=C(CC1Nc2ccccc2NC1=O)Nc1ccccc1 (stereo not drawn) | -11.2% (inactive) |
| Cc1cc(-c2ccccc2)nc(N2CCC(C(=O)NC34CC5CC(CC(C5)C3)C4)CC2)n1 | -0.18% (inactive) |
| O=C(O)c1ccccc1-c1ccccc1C(=O)NCCc1ccccc1 | -3.92% (inactive) |
| CC(C)CC1(C(=O)NCc2ccccn2)C=CCN1C(=O)c1ccccc1 (stereo not drawn) | 0.98% (inactive) |
| C=CCNC(=S)NNC(=O)c1cc(Cl)ccc1OC | 1.08% (inactive) |
| CC(=O)Nc1ccc(N2C(=O)C3C4CC(=O)C(c5ccccc54)C3C2=O)cc1 (stereo not drawn) | 1.72% (inactive) |
| CCn1c(SCC(=O)NC2CC2)nnc1-c1ccccn1 | -1.31% (inactive) |
| Cc1cc(OCC(=O)N2CCN(c3ncccn3)CC2)ccc1Cl | -2.47% (inactive) |
| CC(C)c1ccc(S(=O)(=O)N2CCN(C(=O)CN3C(=O)NC(C)(c4ccccc4)C3=O)CC2)cc1 (stereo not drawn) | 0.26% (inactive) |
| CCCCn1c(N)c(N(CCC(C)C)C(=O)c2ccc([N+](=O)[O-])o2)c(=O)[nH]c1=O | -7.18% (inactive) |
| COC(=O)c1sc(=S)n(-c2ccc(Cl)cc2)c1C | 0.52% (inactive) |

| Structure (SMILES) | inhibition |
| --- | --- |
| O=C(Nc1nnc(C2COc3ccccc3O2)o1)c1ccc(F)cc1 (stereo not drawn) | -3.93% (inactive) |
| CCNC(=O)CC1C(=O)N(c2ccc(F)cc2)C(=O)N1Cc1cccs1 (stereo not drawn) | 1.31% (inactive) |
| COC(=O)[C@@H]1CC[C@H](C)[C@@H](c2ccc(C)cc2)N1C(=O)c1ccc(/C=N/O[C@H](C)c2cn([C@@H]3COC[C@H]3O)nn2)cc1 | -1.13% (inactive) |
| CCCCCOc1ccc(/C=C/C(=O)NCCc2nc3ccccc3[nH]2)cc1OC | -8.82% (inactive) |
| O=C(Cc1ccccc1F)NC1CCSc2ccccc21 (stereo not drawn) | -2.96% (inactive) |
| C=CCNC(=O)c1cc(-c2ccccc2O)on1 | -0.65% (inactive) |
| CCCCn1c(N)c(N(CC(C)C)C(=O)CN(C)S(=O)(=O)c2ccc(F)cc2)c(=O)[nH]c1=O | -3.12% (inactive) |
| CCC(=C/c1sc2ccc3ccccc3c2[n+]1C)/C=C1\Sc2ccc3ccccc3c2N1C | 25% (active) |
| O=[N+]([O-])c1ccc(N(CCO)Cc2ccccc2)c([N+](=O)[O-])c1 | -0.28% (inactive) |
| CC(=O)N1CCN(C(=O)c2cc(-c3ccc(Cl)s3)nc3ccccc23)CC1 | -4.07% (inactive) |
| Cc1cc(C)c(C#N)c(SCC(=O)NN2CC(=O)N(c3ccccc3F)CC2=O)n1 | -0.67% (inactive) |
| COCCOC(=O)c1sc(=S)n(CCOC)c1N | 19.7% (active) |
| CC(Oc1ccc(F)cc1)C(=O)N1CCN(c2ncccn2)CC1 (stereo not drawn) | -4.75% (inactive) |
| CCOc1ccc2ccccc2c1/C=N/NC(=O)c1c(C)cc(C)[nH]c1=O | -5.43% (inactive) |
| O=c1[nH]n(-c2ccc([N+](=O)[O-])cc2)c(=O)c2ccccc12 | 22.9% (active) |
| CCN1CCN(CCNC(=O)c2ccc3c(c2)NC(=O)/C(=C\c2ccc(OC)c(OC)c2)S3)CC1 | 24.7% (active) |
| O=C(CN1CCN(c2cccc(Cl)c2)CC1)Nc1ccc(S(=O)(=O)N2CCOCC2)cc1 | 18.1% (active) |
| COc1ccc2c(c1)[C@H]1[C@H](CO2)[C@H](c2ccccc2)[C@]2(C)C(=O)Nc3cc(F)c(F)cc3C(=O)N12 | -14.6% (inactive) |
| COc1ccc(N2CC(C(=O)NCCN3C(=O)S/C(=C\c4cccnc4)C3=O)CC2=O)c(OC)c1 (stereo not drawn) | 67.3% (active) |
| CN(Cc1ccc(F)cc1Cl)S(=O)(=O)c1cccs1 | 4.05% (inactive) |
| COc1ccc(S(=O)(=O)N/N=C\c2ccc(OC)c(COc3ccc(C)cc3[N+](=O)[O-])c2)cc1 | 3.24% (inactive) |
| O=C(COc1ccc(Cl)cc1)N1CCN(S(=O)(=O)c2ccc(Cl)cc2)CC1 | -0.66% (inactive) |
| NC(=O)C1(N2CCCCC2)CCN(C2CC(=O)N(Cc3ccc(N4CCCC4=O)cc3)C2=O)CC1 (stereo not drawn) | 2.22% (inactive) |
| O=C(CCNS(=O)(=O)c1ccccc1C(F)(F)F)Nc1ccncc1 | -2.82% (inactive) |
| Cc1ccc(NC(=O)c2ccc(CSc3ncnc4nc[nH]c34)cc2)c(C)c1 | -1.38% (inactive) |
| CCOc1ccc(-n2cnnn2)cc1S(=O)(=O)N1CCC(C)CC1C (stereo not drawn) | 3.81% (inactive) |

Reference: PubChem BioAssay AID2174 (The Scripps Research Institute Molecular Screening Center, 2009)
